Sampled rows, rich in hits. Any-hit rate of the full collection: about 10%.
HP1b chromo inh: inhibitors of HP1-beta chromodomain binding to methylated histone tails; P83916; AlphaScreen HP1-beta / biotin-H3K9me3 peptide binding; Potency, µM (doses to about 114 µM), actives largely listed as inhibitors; 390,000 compounds, 0.56% hits; also: nearly all actives have a fitted effect of over 70% in size
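HP1-beta protein (50 nM final) preincubated 30 min at room temperature with biotinylated H3(1-18)K9me3 peptide (50 nM) in PBS pH 7.4, 0.01% Tween-20, then compound added for 30 min. AlphaScreen streptavidin donor/nickel chelate acceptor beads (10 ug/mL final), 30 min dark, luminescence read.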
G9a block: blocks human histone lysine methyltransferase G9a | Q96KQ7 | G9a H3K9 monomethylation, AlphaScreen, 2 h | Potency, µM (doses to about 102 µM), actives largely listed as inhibitors | 350,000 compounds, 8.8% hits | AID 504332; also: nearly all actives have a fitted effect of over 75% in size
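Quantitative HTS format: methyltransferase activity on a biotin-tagged H3K9 peptide is measured by AlphaScreen, using a rabbit anti-monomethyl-H3K9 antibody with streptavidin donor and anti-IgG acceptor beads. Final levels are 20 nM enzyme, 500 nM peptide, 20 uM SAM; 2 h RT.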
JMJD2A Tudor: JMJD2A Tudor domain (human) inhibition. AlphaScreen JMJD2A-Tudor / H3K4me3 peptide binding. O75164. 390,000 compounds, 4.4% hits. Potency, µM (series often up to 114 µM), actives largely listed as inhibitors; also: nearly all actives have a fitted effect of over 50% in size
GLS inh: blocks human kidney-isoform glutaminase activity; O94925; GLS enzymatic activity, qHTS titration; Potency, µM (series often up to 45.5 µM), most hits filed as inhibitors; 410,000 compounds, 0.21% hits; AID 624170
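hKGA; 45 mM KH2PO4 pH 8.2 + 0.02% Tween-20; cpd via pin tool; 1 mM Gln soln; GluOx/HRP/Amplex Red; RT 30 min; fluor. t0 & final.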
BAZ2B inh: BAZ2B (human) inhibition; 360,000 compounds, 4.4% hits; AlphaScreen BAZ2B-H3K14Ac peptide displacement; Q9UIF8; Potency, µM (doses to about 114 µM), most hits filed as inhibitors; also: nearly all actives have a fitted effect of over 60% in size
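BAZ2B 50 nM plus b-H3(5-23)K14Ac 50 nM, PBS pH 7.4/0.01% Tween-20, 30 min RT; compound added (max 110 uM), 30 min RT; streptavidin donor/Ni-chelate acceptor beads 10 ug/mL final, 20 min dark; AlphaScreen read.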
Numbers stand for hits; ! = not active in a repeat; [ ] = dose if it differs, or a comment. Calls follow the shape of the dose curve; as a rule, active = well fitted curve in the direction sought with a large enough effect; inconclusive = small, poorly fitted or top-dose-only effect, or another doubt; inactive = no such curve, though single readings can be large; an effect the other way counts as inactive or inconclusive.

Screening Cc1cc(C(=O)OCn2nnc3ccccc3c2=O)c(C)n1-c1ccccc1 returned HP1b chromo inh inactive, G9a block inactive, JMJD2A Tudor inactive, GLS inh inactive and BAZ2B inh inactive.
For C/C(=N\NS(=O)(=O)c1ccc(C)c([N+](=O)[O-])c1)c1cccs1 the results were HP1b chromo inh inactive, G9a block 32µM, JMJD2A Tudor inactive and GLS inh inactive.
S=C(c1ccc(-c2cccc(Cl)c2)o1)N1CCOCC1 was read as HP1b chromo inh 35.5µM, G9a block inconclusive, JMJD2A Tudor 50.1µM, GLS inh inactive and BAZ2B inh 44.7µM.
Screening CCC(CC)C(=O)Nc1nnc(S(=O)(=O)N2c3ccccc3CC2C)s1 (stereo unspecified) returned HP1b chromo inh inactive, G9a block inactive, JMJD2A Tudor 50µM!, GLS inh inactive and BAZ2B inh 25µM!.
For Cc1cc(C)cc(NC(=S)N(CCN2CCCCC2)Cc2ccco2)c1 the results were HP1b chromo inh inactive, G9a block inactive, JMJD2A Tudor inconclusive, GLS inh inactive and BAZ2B inh inconclusive.
CCOC(=O)c1cccnc1SC(CC)C(=O)N1CCOCC1 (stereo unspecified) was read as HP1b chromo inh inactive, G9a block inactive, JMJD2A Tudor inactive, GLS inh inactive and BAZ2B inh inactive.
Screening CC1=NN(c2ccccc2)C(=O)C1N=Nc1cccc(O)c1 (stereo unspecified) returned HP1b chromo inh inactive, G9a block 71µM, JMJD2A Tudor inconclusive, GLS inh inactive and BAZ2B inh inconclusive.
Screening O=C(NCc1nc(-c2ccc(C(F)(F)F)cc2)no1)Nc1cc(Cl)cc(Cl)c1 returned HP1b chromo inh inactive, G9a block inactive, JMJD2A Tudor inactive, GLS inh inactive and BAZ2B inh inactive.
`C#CCOCCOCCOCCNc1nc(N2CCN(C(=O)[C@H](CCC(=O)O)n3cc(C(N)CC(C)C)nn3)CC2)nc(N2CCN(C(=O)[C@H](Cc3cc4ccccc4[nH]3)n3cc(C(N)CC(C)C)nn3)CC2)n1` (stereo partly specified) gave HP1b chromo inh inactive, G9a block inconclusive, JMJD2A Tudor inconclusive, GLS inh inactive and BAZ2B inh 50µM.
c1ccc(-c2nc(N3CCOCC3)c3ccccc3n2)nc1 was read as HP1b chromo inh inactive, G9a block inconclusive, JMJD2A Tudor inactive, GLS inh inactive and BAZ2B inh inconclusive.
For CC1CC(C)(C)NC(=S)O1 (stereo unspecified) the results were HP1b chromo inh inactive, G9a block 79.4µM!, JMJD2A Tudor inactive, GLS inh inactive and BAZ2B inh inactive.
COc1ccc2c(c1)cc1c(=O)n(CC(=O)NC3CCCCC3)nc(C)n12 was read as HP1b chromo inh inactive, G9a block inactive, JMJD2A Tudor inactive, GLS inh inactive and BAZ2B inh inactive.
`N=C1S/C(=C\c2ccco2)C(=O)N1c1nccs1` gave HP1b chromo inh inactive, G9a block 35µM, JMJD2A Tudor inactive, GLS inh inactive and BAZ2B inh inconclusive.
CS(=O)(=O)Nc1cccc(-c2ccc3ncnc(NCc4cccs4)c3c2)c1 was read as G9a block inactive[0.501 µM].
COc1ccc(OCC(O)CNC(C)c2ccccc2)cc1 (stereo unspecified) was read as HP1b chromo inh inactive, G9a block inactive, JMJD2A Tudor inactive, GLS inh inactive and BAZ2B inh inactive.
CSc1ccc(/C=C/c2nc3ccccc3n2S(=O)(=O)c2ccc(Br)cc2)cc1 was read as HP1b chromo inh inactive, G9a block inactive, JMJD2A Tudor inconclusive and GLS inh inactive.
`C/C(=N\NC(=O)c1nnn(-c2nonc2N)c1CN1CCC(C)CC1)c1ccc(Br)cc1` gave GLS inh inactive.
Screening COc1cc(/C=N/n2c(C3CCCCC3)n[nH]c2=S)cc(OC)c1O returned HP1b chromo inh inconclusive, G9a block 2µM, JMJD2A Tudor 2.8µM, GLS inh inactive and BAZ2B inh inactive.
Cc1nc2n(n1)C(c1ccccc1)C1=C(CC(c3ccco3)CC1=O)N2 (stereo unspecified) was read as HP1b chromo inh inactive, G9a block 44.7µM, JMJD2A Tudor inactive, GLS inh inactive and BAZ2B inh inactive.
`CC(=O)c1cc(-c2ccccc2)n(CC(=O)NCCc2ccc(C)cc2)c1C` gave HP1b chromo inh inactive, G9a block inactive, JMJD2A Tudor inactive, GLS inh inactive and BAZ2B inh inactive.
`CCCCN(C)C1=Nc2cccc3cccc1c23` gave HP1b chromo inh inactive, G9a block 10µM, JMJD2A Tudor inconclusive, GLS inh inactive and BAZ2B inh inactive.

Screening data deposited in PubChem BioAssay by National Center for Advancing Translational Sciences (NCATS).
